Screening data (PubChem BioAssay)
Rows were chosen to be rich in hits. Some 1.4% of all compounds tested hit in one or more screens of this group.
PfHsp40 rescue – rescue of PfHsp40-mediated yeast toxicity; S. cerevisiae expressing PfHsp40, growth rescue, ATP luminescence; growth rescue, % at 12.5 µM; actives 0.68% (n = 340,000); in the data active = growth rescue above about 28%, passing the limit was not always enough;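 note: yeast W303a lacking pdr1 and pdr3 grown in galactose medium; growth measured after three days at 30 °C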
Sa RN4220 lethal – S. aureus RN4220 growth inhibition. actives 0.33% (n = 330,000). OD600, 16 h. inhibition, % (test concentration not listed). AID 1259311; in the data active = inhibition above about 85%
Y pestis TopoI – blocks Yersinia pestis topoisomerase I activity; actives 0.064% (n = 360,000); Y. pestis Topo-I cleavage product accumulation, plate reader; activity, % at 10 µM; in the data active = activity above about 50%, passing the limit was not always enough
ugtP null kill – kills S. aureus RN4220 lacking UgtP | S. aureus RN4220 ugtP deletion, OD600 growth, 16 h | growth inhibition, % (concentration not given with the values) | actives 0.54% (n = 330,000) | AID 1259309; in the data active = growth inhibition above about 68%
BJeLR viability – kills HRASV12-expressing BJeLR cells; BJeLR (HRASV12) viability, CellTiter-Glo ATP luminescence, 48 h; inhibition, % (concentration not given with the values); actives 0.17% (n = 300,000); in the data active = inhibition above about 50%
PrP UTR inh – suppresses PrP 5' UTR mRNA reporter expression; cell-based PrP 5' UTR mRNA reporter, plate reader; inhibition, % (no concentration beside the values); actives 0.35% (n = 340,000); AID 488862; in the data active = inhibition above about 52%
Hits are given with their value; i = inactive; nt = not tested or not shown.

SMILES | PfHsp40 rescue | Sa RN4220 lethal | Y pestis TopoI | ugtP null kill | BJeLR viability | PrP UTR inh
C=CCNC(=O)C(C#N)=Cc1c(N(Cc2ccccc2)Cc2ccccc2)nc2ccccn2c1=O | nt | i | nt | i | nt | nt
Oc1c(C(Nc2ccccn2)c2ccccn2)ccc2cccnc12 (stereo not drawn) | 63 | i | i | i | i | i
CN1C(=CC(=O)C(F)F)C(C)(C)c2ccccc21 | nt | i | nt | i | nt | nt
O=[N+]([O-])c1ccc2c(c1)Cc1cc(O)ccc1-2 | 51 | i | i | i | nt | i
CCCCN(c1nc2ccccc2nc1Cl)S(=O)(=O)c1ccc(C)cc1 | i | i | 55 | i | i | i
O=C(O)c1ccccc1-c1nc2cc(Cl)ccc2c(=O)n1O | i | i | i | i | i | i
CC(C)CC(NC(=O)C1CCC(C)CC1)C(=O)NCCN1CCOCC1 (stereo not drawn) | i | i | i | i | i | i
CC1(C)S[C@@H]2[C@H](NC(=O)[C@H](N)c3ccccc3)C(=O)N2[C@H]1C(=O)O | i | nt | i | nt | i | i
C#CCOCCOCCOCCNc1nc(N2CCN(C(=O)CCCCCCCCCCNC(=O)[C@@H](CCC(=O)O)n3cc(CCCCCN)nn3)CC2)nc(N2CCN(C(=O)CCCCCCCCCCNC(=O)[C@H](CCCCN)n3cc(C[C@@H](C)CC)nn3)CC2)n1 | i | nt | i | nt | nt | i
CC(C)CCN1C(=O)c2ccc(C(=O)Nc3ccc(Br)cc3C(=O)O)cc2C1=O | i | 98 | i | 100 | i | i
Cc1ccc(C)c(NS(=O)(=O)c2ccc(-c3cnc(C4CC4)o3)cc2)c1 | i | i | i | i | 52 | i
COC(=O)C1=C(c2ccc(F)cc2OCc2ccccc2)CC2CCC1N2C(=O)NCCOc1ccccc1 (stereo not drawn) | nt | i | nt | i | nt | nt
C#CCOCCOCCOCCNc1nc(N2CCN(C(=O)Cn3cc(CCCN=C(N)N)nn3)CC2)nc(N2CCN(C(=O)C(CCCCN)n3cc(CCCC)nn3)CC2)n1 (stereo not drawn) | nt | i | nt | i | nt | nt
CNC(=S)N1CCN(c2c(F)cc3c(=O)c(C(=O)O)cn(C4CC4)c3c2OC)CC1C (stereo not drawn) | i | 99.9 | i | 99.7 | i | i
CCCCC(=O)NNC(=S)NC(=O)c1ccc([N+](=O)[O-])cc1 | i | i | i | i | i | i
Cc1cc(NC(=S)NC(=O)/C=C/c2ccc(S(=O)(=O)N3CCOCC3)cc2)ccc1Br | i | i | i | i | i | i
O=C(/C=C/c1ccc(S(=O)(=O)N2CCOCC2)cc1)NC(=S)Nc1ccc(N2CCOCC2)cc1 | 46 | i | i | i | i | i
CCCCCC(=O)NC(=S)Nc1ccc(N2CCOCC2)cc1 | i | i | i | 91 | i | i
N#CCC(Cc1ccccc1)N1CCC(NC(=O)OCc2ccccc2)CCC1=O (stereo not drawn) | nt | i | nt | i | nt | nt
Fc1cccc(/C=N/Nc2nncc3ccccc23)c1 | i | nt | i | nt | i | i
Cc1cc(NC(c2ccc(Cl)cc2)c2ccc3cccnc3c2O)no1 (stereo not drawn) | 44.0 | i | i | i | i | i
Cc1cc(C)c(C2=CC(=O)CC(c3ccc4c(c3)OCO4)C2)c(C)c1 (stereo not drawn) | nt | i | nt | i | nt | nt
Cc1onc(-c2ccccc2)c1C(=O)NC(=S)NNC(=O)c1ccncc1 | i | i | i | i | i | i
CC(C)C(NC(=O)OCc1ccccc1)C(=O)NC(C=O)Cc1ccccc1 (stereo not drawn) | nt | i | nt | i | nt | nt
CC/C(=C(/CC)c1ccc(O)cc1)c1ccc(O)cc1 | 107 | nt | i | nt | i | nt
SMILES | PfHsp40 rescue | Sa RN4220 lethal | Y pestis TopoI | ugtP null kill | BJeLR viability | PrP UTR inh
O=C(CC1CC=CCCC(Cc2ccc(F)cc2)C(=O)OCC(c2ccccc2)NC1=O)NCCO (stereo not drawn) | nt | i | nt | i | nt | nt
Cc1ccc(C(=O)NNC(=S)NC(=O)COc2ccccc2)cc1 | i | 88 | i | 92 | i | i
COc1cc(/C=C/C(=O)c2ccc([N+](=O)[O-])o2)ccc1O | i | nt | i | nt | 92.4 | i
O=C(CC1CC=CCCC(=O)OCC(Cc2ccccc2)NC1=O)NC(CO)Cc1ccccc1 (stereo not drawn) | nt | i | nt | i | nt | nt
Clc1ccc(OCCn2ccnc2)c(Cl)c1 | i | i | i | i | i | i
CC[C@@H](O)C[C@H]1CCC[C@@]2(C[C@@H]3OC(=O)/C=C/[C@@](C)(O)[C@@H](O)[C@H](C)[C@@H](O)[C@H](OC4CCC(N(C)C)C(C)O4)[C@@H](O)[C@](C)(O)CCCCC/C=C/[C@@H]4CC(C)(C)O[C@@]4(O)C[C@H](O2)[C@H]3C)O1 (stereo partly drawn) | 56 | nt | i | nt | nt | i
O=C(Nc1cccc(C(F)(F)F)c1)c1cccnc1NCCc1ccccc1 | 389 | i | i | i | i | i
Cc1ccc(-c2csc3ncnc(N4CCN(S(=O)(=O)c5ccc(C#N)cc5)CC4)c23)cc1 | nt | nt | i | nt | nt | nt
O=C(NCCc1ccccc1)C(c1cccs1)N(C(=O)CCl)c1ccc(Cl)cc1 (stereo not drawn) | i | i | i | i | 117 | i
O=C(O)/C(=C\c1ccc(-c2ccc(F)cc2)o1)c1ccccc1 | 36.6 | i | i | i | nt | i
CN1C(=O)C2C(C1=O)C(c1ccc(F)cc1)N1C(=O)c3ccccc3NC(=O)C21 (stereo not drawn) | nt | i | nt | i | nt | nt
CCCCN1C(=S)NCC1c1ccccc1 (stereo not drawn) | nt | i | nt | i | nt | nt
C=CCOC(Cn1ccnc1)c1ccc(Cl)cc1Cl (stereo not drawn) | 326 | i | i | i | nt | i
CC(C)(C)c1ccc(/C=N/OCC(=O)NCc2ccc(F)cc2)cc1 | 73.6 | nt | i | nt | i | i
Cc1ccc(Cl)cc1N1CCN(C(=O)c2ccc(CS(=O)Cc3ccc(Cl)cc3)o2)CC1 (stereo not drawn) | i | i | i | 96 | i | i
CC(=O)c1ccc(N2CCN(C(=O)c3cc(-c4ccc5c(c4)OCO5)nc4ccccc34)CC2)cc1 | i | i | i | 101 | i | i
CC(=NNC(=S)N1CC2CCC(CC2)C1)c1nccs1 | 126.3 | nt | i | nt | nt | i
COc1cc(NS(=O)(=O)c2ccc(NC=CC(=O)c3ccc(OC)c(OC)c3)cc2)nc(OC)n1 | nt | i | nt | i | nt | nt
Cc1ccc(S(=O)(=O)NN2C(=O)/C(=C\c3ccc(Cl)cc3)SC2=S)cc1 | i | i | i | i | i | i
FC(F)(F)c1ccc(C2C3CN(Cc4ccc(-c5ccccc5)cc4)C(c4ccccc4)C34CC2(c2ccccc2)C4)cc1 (stereo not drawn) | nt | i | nt | i | nt | nt
Cc1ccnc(SCC(=O)N2CCN(c3ccccc3)CC2)n1 | i | i | i | i | i | i
Clc1ccc(C[n+]2c(-c3ccccc3)cc(-c3ccccc3)cc2-c2ccccc2)cc1 | i | 100 | i | 100 | i | i
CCCOc1ccc(Cc2c(Cl)nc(SC)nc2OC)cc1 | i | i | i | 89.2 | i | i
O/N=C(\c1ccc(Cl)cc1Cl)c1ncc(C(F)(F)F)cc1Cl | 380 | nt | i | nt | i | i
